# In PMC7862700, “An all-to-all approach to the identification of sequence-specific readers for epigenetic DNA modifications on cytosine”:
# Tests used:
# Assay in all cases: DAPPL (digital affinity profiling via proximity ligation, sequencing); 10 mM Tris-HCl pH 7.5, 50 mM NaCl, 1 mM DTT, 4% glycerol, room temperature, 30 min; GST-TFs on glutathione beads, 16-mer random dsDNA library, 0.1% formaldehyde crosslink after washing; high values mean tight binding
# Conditions in all cases: protein: recombinant; tags: N-terminal GST; dsDNA, one strand shown
# ELF4 = ELF4 (Homo sapiens, UniProt Q99607 1-663)
# Sequence of ELF4 (Q99607 whole entry, the tested form may be a part): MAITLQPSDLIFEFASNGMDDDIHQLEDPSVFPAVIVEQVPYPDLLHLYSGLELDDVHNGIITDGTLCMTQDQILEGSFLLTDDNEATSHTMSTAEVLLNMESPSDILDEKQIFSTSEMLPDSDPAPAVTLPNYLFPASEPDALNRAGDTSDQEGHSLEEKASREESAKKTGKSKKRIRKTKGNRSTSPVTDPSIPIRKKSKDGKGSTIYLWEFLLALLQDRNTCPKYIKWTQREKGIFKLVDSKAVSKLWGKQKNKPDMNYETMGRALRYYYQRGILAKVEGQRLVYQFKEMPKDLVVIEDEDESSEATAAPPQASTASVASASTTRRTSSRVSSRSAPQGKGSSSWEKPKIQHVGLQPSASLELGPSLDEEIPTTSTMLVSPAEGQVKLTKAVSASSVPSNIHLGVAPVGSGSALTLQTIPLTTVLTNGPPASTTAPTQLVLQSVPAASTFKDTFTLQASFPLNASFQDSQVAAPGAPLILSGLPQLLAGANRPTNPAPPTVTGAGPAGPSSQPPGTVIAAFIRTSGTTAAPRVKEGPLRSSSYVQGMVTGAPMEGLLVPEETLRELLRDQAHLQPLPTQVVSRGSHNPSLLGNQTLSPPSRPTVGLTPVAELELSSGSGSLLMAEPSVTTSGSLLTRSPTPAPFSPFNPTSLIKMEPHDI
# How it was run: (§1)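 Binding signal is each hexamer's read frequency for a factor divided by its frequency in the tag-only sample. The factors were GST-fused human transcription factors from yeast, captured on glutathione beads, DNA-barcoded and pooled with that sample. Pools were incubated with 200 nmole of a random double-stranded 16-mer DNA library in Tris/NaCl/DTT/glycerol buffer at room temperature for 30 min, then washed, crosslinked with 0.1% formaldehyde, proximity-ligated with BsaI/T4 ligase (1 h, 37 °C), PCR-amplified and sequenced on an Illumina NextSeq500.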
# ETV2 = molecular target: T1, ETV2 (Homo sapiens, UniProt O00321 1-342)
# T1 sequence: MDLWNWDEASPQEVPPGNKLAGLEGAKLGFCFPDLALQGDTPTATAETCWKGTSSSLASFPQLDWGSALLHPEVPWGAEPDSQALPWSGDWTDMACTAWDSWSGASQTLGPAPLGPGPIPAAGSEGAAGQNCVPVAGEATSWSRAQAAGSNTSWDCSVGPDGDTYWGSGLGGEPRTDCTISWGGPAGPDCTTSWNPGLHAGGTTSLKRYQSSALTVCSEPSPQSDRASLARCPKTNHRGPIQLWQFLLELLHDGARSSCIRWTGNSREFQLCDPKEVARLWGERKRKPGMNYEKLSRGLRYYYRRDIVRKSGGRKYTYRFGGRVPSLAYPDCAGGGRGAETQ
# How it was run: as §1
# ELF3 = molecular target: T2, ELF3 (Homo sapiens, UniProt P78545 1-371)
# T2 sequence: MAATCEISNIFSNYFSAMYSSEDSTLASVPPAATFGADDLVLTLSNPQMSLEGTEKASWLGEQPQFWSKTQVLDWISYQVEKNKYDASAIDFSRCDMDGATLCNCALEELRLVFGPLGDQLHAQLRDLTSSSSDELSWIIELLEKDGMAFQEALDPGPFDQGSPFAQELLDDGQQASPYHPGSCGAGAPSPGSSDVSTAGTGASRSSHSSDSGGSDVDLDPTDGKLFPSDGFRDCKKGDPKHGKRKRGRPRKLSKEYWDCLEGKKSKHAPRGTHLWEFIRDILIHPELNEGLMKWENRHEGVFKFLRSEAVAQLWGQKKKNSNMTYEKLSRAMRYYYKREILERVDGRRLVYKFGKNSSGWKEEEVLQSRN
# How it was run: as §1
# ETV1 = ETV1 (Homo sapiens, UniProt P50549 1-477)
# Sequence of ETV1 (P50549 whole entry): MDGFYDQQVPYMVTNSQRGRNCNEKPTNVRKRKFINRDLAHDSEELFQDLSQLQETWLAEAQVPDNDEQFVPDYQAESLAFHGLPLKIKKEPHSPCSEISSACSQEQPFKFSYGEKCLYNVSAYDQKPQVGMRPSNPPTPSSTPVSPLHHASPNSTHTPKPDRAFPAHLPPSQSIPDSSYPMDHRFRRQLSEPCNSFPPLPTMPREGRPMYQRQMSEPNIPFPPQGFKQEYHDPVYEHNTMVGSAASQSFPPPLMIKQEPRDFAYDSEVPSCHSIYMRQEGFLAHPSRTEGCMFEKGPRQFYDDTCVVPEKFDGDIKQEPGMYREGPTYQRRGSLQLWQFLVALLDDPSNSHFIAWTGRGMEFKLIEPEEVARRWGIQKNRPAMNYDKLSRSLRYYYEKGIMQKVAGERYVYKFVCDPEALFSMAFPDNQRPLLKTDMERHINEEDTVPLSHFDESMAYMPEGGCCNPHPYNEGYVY
# How it was run: as §1
# ERF = molecular target: T3, ERF (Homo sapiens, UniProt P50548 1-548)
# T3 sequence: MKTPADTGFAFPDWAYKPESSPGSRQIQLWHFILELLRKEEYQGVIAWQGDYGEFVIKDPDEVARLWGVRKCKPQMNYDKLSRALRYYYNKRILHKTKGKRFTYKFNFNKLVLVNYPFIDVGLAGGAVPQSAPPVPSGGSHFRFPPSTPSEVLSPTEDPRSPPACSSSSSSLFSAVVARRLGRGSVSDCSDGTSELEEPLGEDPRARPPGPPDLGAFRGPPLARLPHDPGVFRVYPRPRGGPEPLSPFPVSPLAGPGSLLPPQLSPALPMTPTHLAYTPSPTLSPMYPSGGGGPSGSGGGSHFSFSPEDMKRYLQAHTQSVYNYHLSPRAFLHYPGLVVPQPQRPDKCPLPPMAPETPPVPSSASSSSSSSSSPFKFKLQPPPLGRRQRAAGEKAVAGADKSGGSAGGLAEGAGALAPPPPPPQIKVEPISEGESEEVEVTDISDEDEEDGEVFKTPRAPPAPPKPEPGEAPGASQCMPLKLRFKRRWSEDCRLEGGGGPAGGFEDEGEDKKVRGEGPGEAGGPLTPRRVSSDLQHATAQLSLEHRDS
# How it was run: as §1
# ETV3L = molecular target: T4, ETV3L (Homo sapiens, UniProt Q6ZN32 1-361)
# T4 sequence: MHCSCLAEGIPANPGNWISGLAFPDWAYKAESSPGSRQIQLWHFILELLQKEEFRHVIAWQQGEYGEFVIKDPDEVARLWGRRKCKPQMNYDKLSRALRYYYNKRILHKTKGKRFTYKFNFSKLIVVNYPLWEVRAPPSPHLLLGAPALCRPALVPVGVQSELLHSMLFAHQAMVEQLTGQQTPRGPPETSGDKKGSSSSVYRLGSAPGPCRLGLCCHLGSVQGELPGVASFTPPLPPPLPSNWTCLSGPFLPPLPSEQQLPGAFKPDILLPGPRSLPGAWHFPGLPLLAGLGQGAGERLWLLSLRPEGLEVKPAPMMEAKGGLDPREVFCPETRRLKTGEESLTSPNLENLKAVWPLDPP
# How it was run: as §1
# ETS2 = molecular target: T5, ETS2 (Homo sapiens, UniProt P15036 1-469)
# T5 sequence: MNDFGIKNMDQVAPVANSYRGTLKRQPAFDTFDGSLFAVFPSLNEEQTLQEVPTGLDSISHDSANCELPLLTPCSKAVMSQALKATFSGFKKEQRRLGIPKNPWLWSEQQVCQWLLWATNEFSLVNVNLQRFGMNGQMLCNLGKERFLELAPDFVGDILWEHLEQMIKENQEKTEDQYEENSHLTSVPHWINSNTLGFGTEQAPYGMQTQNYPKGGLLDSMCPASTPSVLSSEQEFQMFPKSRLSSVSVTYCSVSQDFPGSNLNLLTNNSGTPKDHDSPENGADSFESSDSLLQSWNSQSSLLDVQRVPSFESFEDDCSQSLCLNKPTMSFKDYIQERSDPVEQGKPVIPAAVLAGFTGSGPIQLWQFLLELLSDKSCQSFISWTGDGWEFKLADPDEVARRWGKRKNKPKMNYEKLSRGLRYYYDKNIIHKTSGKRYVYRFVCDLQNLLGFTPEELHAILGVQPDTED
# How it was run: as §1
# ETV7 = molecular target: T6, ETV7 (Homo sapiens, UniProt Q9Y603 1-341)
# T6 sequence: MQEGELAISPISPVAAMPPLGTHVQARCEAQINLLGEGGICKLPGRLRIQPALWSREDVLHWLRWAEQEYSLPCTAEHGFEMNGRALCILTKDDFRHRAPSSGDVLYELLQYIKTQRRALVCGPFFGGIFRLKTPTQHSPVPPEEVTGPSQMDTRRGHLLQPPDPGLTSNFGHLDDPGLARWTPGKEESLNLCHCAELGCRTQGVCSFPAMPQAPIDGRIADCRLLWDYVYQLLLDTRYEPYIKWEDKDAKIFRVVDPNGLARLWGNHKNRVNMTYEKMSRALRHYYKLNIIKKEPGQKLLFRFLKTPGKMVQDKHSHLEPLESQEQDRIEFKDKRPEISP
# How it was run: as §1
# ETV3 = molecular target: T7, ETV3 (Homo sapiens, UniProt P41162-2 1-143)
# T7 sequence: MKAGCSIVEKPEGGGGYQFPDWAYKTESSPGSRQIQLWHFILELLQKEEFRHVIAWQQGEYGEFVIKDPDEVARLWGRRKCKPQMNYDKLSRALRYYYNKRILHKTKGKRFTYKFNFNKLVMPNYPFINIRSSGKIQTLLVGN
# How it was run: as §1
# ETV6 = ETV6 (Homo sapiens, UniProt P41212 1-452)
# Sequence of ETV6 (P41212 whole entry): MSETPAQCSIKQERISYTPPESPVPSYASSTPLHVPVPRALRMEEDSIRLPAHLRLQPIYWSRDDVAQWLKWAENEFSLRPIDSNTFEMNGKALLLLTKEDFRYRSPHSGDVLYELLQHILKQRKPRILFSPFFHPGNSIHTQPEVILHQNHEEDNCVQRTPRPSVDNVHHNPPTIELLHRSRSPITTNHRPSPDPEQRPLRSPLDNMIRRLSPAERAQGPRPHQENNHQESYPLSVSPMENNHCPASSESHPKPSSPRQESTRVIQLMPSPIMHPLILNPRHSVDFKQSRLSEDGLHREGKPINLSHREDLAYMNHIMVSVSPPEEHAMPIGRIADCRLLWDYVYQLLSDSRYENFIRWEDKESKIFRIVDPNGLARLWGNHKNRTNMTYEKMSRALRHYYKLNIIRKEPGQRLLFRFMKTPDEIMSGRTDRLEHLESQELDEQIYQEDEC
# How it was run: as §1
sequence,measurement,setting,value
TGGCCG,binding signal,ELF4,"1.08 fold enrichment (6-mer frequency, TF over GST control)"
same,binding signal,ETV2,"1.04 fold enrichment (6-mer frequency, TF over GST control)"
same,binding signal,ELF3,"1.14 fold enrichment (6-mer frequency, TF over GST control)"
same,binding signal,ETV1,"1.04 fold enrichment (6-mer frequency, TF over GST control)"
same,binding signal,ERF,"1.05 fold enrichment (6-mer frequency, TF over GST control)"
same,binding signal,ETV3L,"1.07 fold enrichment (6-mer frequency, TF over GST control)"
same,binding signal,ETS2,"1.06 fold enrichment (6-mer frequency, TF over GST control)"
same,binding signal,ETV7,"1.06 fold enrichment (6-mer frequency, TF over GST control)"
same,binding signal,ETV3,"1.11 fold enrichment (6-mer frequency, TF over GST control)"
same,binding signal,ETV6,"1.11 fold enrichment (6-mer frequency, TF over GST control)"
